# Screening results: PubChem BioAssay, National Center for Advancing Translational Sciences (NCATS)
# RE007 growth inh: less growth of the S. pombe RE007 Vpr strain. S. pombe RE007 Vpr strain, BacTiter-Glo ATP luminescence, 24 h. Potency, µM (top dose mostly 92.2 µM), for the others: top-dose activity change, negative = less growth, actives largely listed as inhibitors. actives 0.21% (n = 360,000); active = well fitted falling curve with a large enough effect; inconclusive = small, poorly fitted or top-dose-only effect; inactive = no such curve, though single readings can be large or run the other way; also: nearly all actives have a fitted effect of over 50% in size
#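 Fission yeast RE007 carrying one integrated HIV-1 vpr copy, seeded at OD 0.01 in PMG+AL medium with 23 nL pinned compound. Grown 24 h at 30 degrees; viability read by BacTiter-Glo luminescence after 5 min.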
# AMA1-RON2 inh: AMA1-RON2 (P. falciparum) interaction inhibition; actives 0.2% (n = 360,000); Potency, µM (titrated, usually from 58.2 µM), for the others: top-dose activity change, negative = inhibition, hits mostly inhibitors; AID 720542; AlphaScreen AMA1-biotinylated RON2 peptide binding;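 also: 0% = vehicle wells and -100% = peptide control; nearly all actives have a fitted effect of over 45% in size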
#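 AMA1 (3D7) with his tag at 25 nM final met compounds first, then biotinylated RON2 peptide at 25 nM; detection used donor plus acceptor beads, 10 µg/mL apiece, read by AlphaScreen after 30 min at room temperature.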
# Tb PYK inh: T. brucei pyruvate kinase inhibition; actives 0.12% (n = 410,000); Potency, µM (series often up to 76.8 µM), without a hit: at the top dose activity, negative = inhibition, hits mostly inhibitors; TbPYK enzyme, Kinase-Glo Plus ATP luminescence, 45 min; AID 624173; also: nearly all actives have a fitted effect of over 50% in size
#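 Activity of T. brucei pyruvate kinase was followed by Kinase-Glo Plus luminescence after the enzyme reacted 45 min at room temperature with 130 uM ADP (final) and substrate. Test compounds were added before ADP at multiple concentrations.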
# Vaccinia Venus: inhibitors of vaccinia virus (Venus reporter) | AID 720580 | actives 0.46% (n = 330,000) | Vaccinia virus Venus reporter expression, fluorescence | Potency, µM (highest dose often 36.5 µM), for inactives: at the top dose activity change, negative = inhibition, actives largely listed as inhibitors; calls by dose curve; tested in A549 cells; also: nearly all actives have a fitted effect of over 30% in size
# LmPK inhibitor: inhibitors of Leishmania mexicana pyruvate kinase | Potency, µM (top dose mostly 57.5 µM), for inactives: at the top dose activity change, negative = inhibition, most hits filed as inhibitors | purified LmPK, Kinase-Glo ATP luminescence, 1 h | actives 0.37% (n = 290,000) | Q27686
# Target sequence (Q27686 whole entry, looked up): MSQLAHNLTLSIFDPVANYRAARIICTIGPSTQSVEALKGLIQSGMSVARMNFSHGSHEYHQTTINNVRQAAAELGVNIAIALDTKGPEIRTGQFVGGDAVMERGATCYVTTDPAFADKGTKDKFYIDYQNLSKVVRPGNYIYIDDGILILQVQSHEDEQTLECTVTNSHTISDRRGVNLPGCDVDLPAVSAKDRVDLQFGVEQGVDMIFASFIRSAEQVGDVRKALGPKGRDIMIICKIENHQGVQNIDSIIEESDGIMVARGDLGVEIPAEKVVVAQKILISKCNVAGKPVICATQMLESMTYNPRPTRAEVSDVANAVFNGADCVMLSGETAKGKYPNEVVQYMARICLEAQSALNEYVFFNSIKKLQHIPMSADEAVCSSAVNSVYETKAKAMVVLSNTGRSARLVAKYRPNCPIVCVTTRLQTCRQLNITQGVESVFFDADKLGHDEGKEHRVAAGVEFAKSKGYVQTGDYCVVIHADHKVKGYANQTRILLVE
#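 Purified LmPK (0.1 nM) converted ADP (0.1 mM) to ATP with PEP (0.5 mM) in imidazole buffer pH 7.2 with KCl and MgCl2, 1 h at room temperature. ATP was read by Kinase-Glo luminescence; data normalized to uninhibited and no-enzyme controls.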
# VACV mCherry inh: vaccinia inhibition (mCherry reporter); Potency, µM (titrated, usually from 36.5 µM), without a hit: at the highest dose activity change, negative = inhibition, most hits filed as inhibitors; AID 720579; Vaccinia virus mCherry reporter infection, fluorescence; actives 0.63% (n = 310,000); calls by dose curve; tested in A549 cells; also: nearly all actives have a fitted effect of over 35% in size
# Starred values were filed as active, the others as inactive; i = inactive; ? = inconclusive; nt = no result given; ! = a repeat was not active; [ ] = dose if it differs, or a comment. This is a sample that favours compounds with a hit; in the whole collection about 1.3% have one here. Unless noted, calls follow the shape of the dose curve; as a rule, active = well fitted curve in the direction sought with a large enough effect; inconclusive = small, poorly fitted or top-dose-only effect, or another doubt; inactive = no such curve, though single readings can be large; an effect the other way counts as inactive or inconclusive. Unless noted, % is scaled to controls: 0 for no effect and ±100 for the full control effect; potency is read from the fitted curve at half-maximal effect.
SMILES,RE007 growth inh,AMA1-RON2 inh,Tb PYK inh,Vaccinia Venus,LmPK inhibitor,VACV mCherry inh
C=C1CCC[C@]2(C)C[C@H]3OC(=O)C(CNC(C)CCCC(C)C)[C@H]3CC12 (some centres undefined),?,0.9%,-3.5%,7.08µM*,-2.7%,?
Cc1ccc(C(=O)c2no[n+]([O-])c2C(=O)c2ccc(C)cc2)cc1,31.6µM*,1.8%,-5.0%,-4.5%,1.8%,-1.7%
CS(=O)(=O)n1nc(-c2ccc(Cl)cc2)nc1N,5.6%,8.6%,2.5%,-10.0%,-0.6%,i
C/C(=N\Nc1nc2ccccc2s1)c1cccs1,35.5µM*,?,-8.2%,-20.5%,-5.8%,-22.6%
CC(NC(=O)c1ccco1)c1nnc2n1CCN(Cc1ccc(N3CCCC3)cc1)CC2 (centres undefined),nt,nt,nt,1.4%,nt,-3.1%
Cc1ccc2c(c1)c1c3n2CCN(C(=O)CN2CCN(C)CC2)C3CCC1 (centres undefined),-1.3%,-22.7%,0.0%,-13.0%,0.9%,-24.7%
O=C(Nc1ccc(-c2nc3ccccc3s2)cc1)c1cc(-n2cnnc2)ccc1Cl,0.2%,10.4%,4.9%,7.94µM*,5.2%,?
CCn1c2ccccc2c2nnc(SC3CCOC3=O)nc21 (centres undefined),nt,nt,nt,-4.2%,nt,-16.1%
COc1ccc(C(=O)O/N=C(\N)c2ccccn2)cc1,?,18.5%,10µM*,1.1%,12.6µM*,i
CCOC(=O)c1cccc(Nc2nc(-c3cccnc3)nc3ccccc23)c1,-21.9%,-23.1%,-5.5%,22.4µM*,-1.6%,nt
C[C@@H]1O[C@@H](O[C@@H]2C=C3CC[C@@H]4C(CC[C@]5(C)[C@@H](c6ccc(=O)oc6)CC[C@]45O)[C@@]3(C)CC2)[C@H](O)[C@H](O)[C@H]1O (some centres undefined),-14.2%,20.0%,2.5%,?,nt,31.6µM*
NC(=S)N/N=C/c1ccccc1O,-2.6%,47.7%,-6.7%,nt,0.0%,nt
c1cc2c(cc1NC1=NCCO1)CCCC2,?,2.5%,-4.3%,3.98µM*,nt,?
Cc1cc(C)c(C)c(OCCN2CC(C)OC(C)C2)c1 (centres undefined),-12.8%,28.2µM*,-15.3%,nt,1.5%,nt
COc1cc(/C=N/N(C)c2ccccc2)cc(Cl)c1O,28.2µM*,-6.6%,3.9%,-19.6%,-1.6%,-29.4%
Cc1cccc(-n2c(-c3ccncc3)n[nH]c2=S)c1,7.7%,-1.2%,?,-2.8%,14.1µM*,nt
COc1cc([C@@H]2c3cc4c(cc3[C@@H](O[C@@H]3O[C@H]5CO[C@H](C)O[C@H]5[C@H](O)[C@@H]3O)[C@H]3COC(=O)[C@H]23)OCO4)cc(OC)c1OP(=O)(O)O,nt,nt,5.6%,nt,nt,nt
Cn1nc(-c2cccnc2)nc2c(=O)n(C)c(=O)nc1-2,nt,nt,nt,2.51µM*,nt,3.16µM*
O=[N+]([O-])c1ccc(Sc2cccc[n+]2[O-])c2nonc12,10µM*,11.9%,17.8µM*,107.1%,?,?
C=CCC[C@H](Cc1ccc(F)cc1)C(=O)OC[C@H](Cc1c[nH]c2ccccc12)NC(=O)[C@@H](CC=C)CC(=O)N[C@@H](CO)Cc1ccccc1,-2.5%,9.0%,-2.4%,10µM*,nt,-29.7%
Cc1ccc(CSc2nc(=O)c3c(C)cc(C)nc3n2C2CC2)cc1,nt,nt,6.5%,1.8%,nt,i
COc1ccc(CN2CCC3(CCC(CNC(=O)c4ccnn4C)O3)CC2)c(C)c1C (centres undefined),nt,nt,nt,-11.7%,nt,i
CS(=O)(=O)N1CCN(c2ccc(NC(=O)c3ccc(-c4ccc(Cl)cc4)o3)cc2)CC1,3.4%,-1.7%,-2.1%,nt,-2.3%,nt
Cc1ccc(-c2cc3nc(C)cc(NCc4ccco4)n3n2)cc1,?,9.3%,0.8%,-7.8%,28.2µM*,-19.6%
CCc1ccccc1N1CC23C=CC(O2)C(C(=O)OCC(C)C)C3C1=O (centres undefined),3.5%,10.4%,-2.0%,5.5%,8.8%,-1.1%
SMILES,RE007 growth inh,AMA1-RON2 inh,Tb PYK inh,Vaccinia Venus,LmPK inhibitor,VACV mCherry inh
O=C(C[C@H]1C[C@H](C(=O)N2CCCCC2)[C@@]2(CCc3ccccc3)c3[nH]c4ccc(Cl)cc4c3CCN2C1=O)NCCc1ccccn1,-10.5%,34.9%,0.7%,12.6µM*,nt,?
O=S(=O)(CCc1nnc(-c2ccccc2)o1)c1ccc2ccccc2c1,10.9%,7.8%,5.0%,2.82µM*,7.6%,nt
CN(C)CC(C)(C)CNC(=O)c1cnn(-c2nccc(-c3ccc4c(c3)OCO4)n2)c1-c1ccco1,nt,nt,nt,4.0%,nt,-8.3%
O=C(/C=C/c1ccccc1Cl)c1ccc[nH]1,-26.0%,-14.4%,-10.6%,?,-17.1%,12.6µM*
CC1(C)O[C@@H]2[C@H](O1)[C@@H](COS(=O)(=O)O)O[C@H]2n1c(=S)[nH]c2c(=O)[nH]c(N)nc21,0.2%,4.0%,35.5µM*,-15.6%,nt,i
CN1CCN(c2cc(N3CCN(C(=O)c4ccco4)CC3)c3c4c(onc24)-c2ccccc2C3=O)CC1,-14.8%,17.8µM*,-5.9%,nt,-8.3%,nt
CC(C)(C)C1=CC(=O)C(=O)C(C(C)(C)C)=C1,12.5%,1.4%,8.91µM*,nt,14.1µM*,nt
O=C(NNC(=O)C12CC3CC(CC(C3)C1)C2)c1ccccc1O,18.3%,71.7%,0.8%,?,nt,10µM*
O=C(C[n+]1ccncc1)c1ccc(Br)cc1,nt,nt,nt,-2.3%,nt,-18.7%
Cc1ccc2nc(-c3ccc(O)c(O)c3)cn2c1,16.6%,3.55µM*,-23.3%,-12.8%,?,-3.8%
O=C1CC(c2ccc(O)cc2)Oc2cc(O)cc(O)c21 (centres undefined),-14.0%[18.4 µM],4.4%,1.4%,-20.4%,1.8%,-12.4%
